Laboratory results published in ChEMBL document CHEMBL4513216, “Probing the Open Global Health Chemical Diversity Library for Multistage-Active Starting Points for Next-Generation Antimalarials” (ACS Infect Dis, 2020).
Out of some 69,000 compounds screened, about 8,600 (12%) showed an effect of 50% or more. Only a selection was taken, and strong results are over-represented in it overall.

The compounds below were run on Plasmodium berghei (assay: Screen against P. berghei liver stage (PbLuc), transformed with Luciferase, at 10uM). Settings: tested at 10 uM.
Assay type: functional, HepG2
Work on `COc1cccc(C2CC(=O)Nc3nc(N)sc32)c1OC` (stereo unspecified) yielded an INHIBITION of 5.53%.
Work on `CN(C)CCN1CCCC12CCN(Cc1nccn1C)CC2` yielded an INHIBITION of 70.2%.
`COCc1ccc(C(=O)N2CCCN(Cc3ccc(F)cc3)CC2)s1` gave an INHIBITION of 14.3%.
`Cc1nc(C)c(S(=O)(=O)NC(=O)c2ccsc2)s1` was tested, and the INHIBITION was 21.8%.
In the case of `O=C(CN1CCN(CC(O)C2CC2)CC1)NCc1ccccc1Cl` (stereo unspecified), the INHIBITION is reported as 17.6%.
Work on `Cn1cnc2c1CCN(CCS(=O)(=O)c1ccc(Cl)cc1)C2` yielded an INHIBITION of 52.3%.
Compound `CC(C)n1ncc2c1NC(=O)CC21C(=O)Nc2c(Cl)cc(Cl)cc21` (stereo unspecified) has an INHIBITION of -35.5%.
`COc1ccc(-c2csc(N)c2C#N)cc1` was tested, and the INHIBITION was 40.9%.
With `Cc1ccccc1CN1CCCC1c1cncc(Nc2nncs2)n1` (stereo unspecified) the INHIBITION was 22%.
With `CCN(Cc1nccn1C)C1CCN(c2ccccc2)C1=O` (stereo unspecified) the INHIBITION was 42.6%.
Work on `c1csc(CN2CCC3(CCOCC3COCC3CC3)CC2)n1` (stereo unspecified) yielded an INHIBITION of -18.2%.
With `CC(C)(C)c1nc(CNc2ccccc2SCCC(N)=O)cs1` the INHIBITION was 77.4%.
With `Cc1cnc(C)c(-c2cc(O)c3c(c2)CN(c2nccs2)CCO3)n1` the INHIBITION was 28.5%.
In the case of `CCN1C(=O)CCC12CCC(NC(=O)c1ccncc1F)CC2` (stereo unspecified), the INHIBITION is reported as 38.3%.
`CCS(=O)(=O)NCC(Cc1cccc(F)c1)N1CCNC1=O` (stereo unspecified) gave an INHIBITION of 23.1%.
Compound `Cc1ccccc1CN(C)C(=O)CN1CCOC(Cn2cccn2)C1` (stereo unspecified) has an INHIBITION of -4.16%.
With `CC(=O)N1CCCC(c2ccnc(Nc3cnccn3)n2)C1` (stereo unspecified) the INHIBITION was 42.6%.
`Cc1cccc(N(C)Cc2cc(=O)n3oc(C)cc3n2)c1` gave an INHIBITION of 43.5%.
Work on `CN(C)c1ncc(CN2CCC(c3nnsc3S(C)(=O)=O)CC2)cn1` yielded an INHIBITION of 51.2%.
Work on `CN(Cc1cccnc1)[C@@H]1CN(C(=O)CC2CC2)[C@@H]2CCCO[C@H]12` yielded an INHIBITION of -31%.
In the case of `O=C(COc1ccccc1)N(Cc1ccncc1)C1CC1`, the INHIBITION is reported as 61.9%.
`CCOC(=O)c1c(NC(=O)CN2CCN(C(C)=O)CC2)sc2c1CCC2` was tested, and the INHIBITION was 14.2%.
Compound `CCOC(=O)NCCC(=O)NCc1ccnc(Oc2ccc(F)cc2)c1` has an INHIBITION of 21.5%.
Compound `Cc1cccc(CN2C[C@@H]3CN(C(=O)[C@H]4CCCO4)C[C@@H]3C2=O)c1` has an INHIBITION of 58.2%.
`COc1cc(C(=O)N2CCC(c3n[nH]c(C)n3)CC2)cc(OC)c1C` showed an INHIBITION of 0.914%.
For `O=S(=O)(NCC1COc2ccccc2C1)N1CCCCC1` (stereo unspecified), the INHIBITION was -7.71%.
With `CCCN1CCN(C(=O)CCn2cccc2)CC1` the INHIBITION was 16.8%.
In the case of `CC(C)c1noc(CCNC(=O)N2CCSC(C(C)C)C2)n1` (stereo unspecified), the INHIBITION is reported as 37.9%.
Work on `COC(=O)c1ccc(OC)c(CN2CCN(CC(C)C)C(=O)C2C)c1` (stereo unspecified) yielded an INHIBITION of -14.1%.
For `O=C(N1CCCO1)[C@]12COC[C@H]1CN(Cc1nccs1)C2`, the INHIBITION was 7.24%.
`CN(C(=O)c1ccc[nH]1)C1CC(=O)N(Cc2ccccc2)C1=O` (stereo unspecified) showed an INHIBITION of 15.2%.
With `Cc1cc(C)nc(N2CCC(C(=O)O)(n3ccc(C(C)(C)C)n3)CC2)n1` the INHIBITION was 25.4%.
In the case of `CCc1nc(N2CCN(c3ncccn3)CC2)c2cnn(C)c2n1`, the INHIBITION is reported as -3.55%.
In the case of `CN1CCC(Cc2nc(-c3cnccn3)n(Cc3ccccc3)n2)CC1`, the INHIBITION is reported as -14.3%.
`OCCn1nccc1C1CCN(CCOc2cccc(F)c2)CC1` gave an INHIBITION of 31.9%.
For `CN1Cc2c(C(=O)NC3CCCCC3)ncn2-c2ccccc2S1(=O)=O`, the INHIBITION was 43.4%.
With `CCCS(=O)(=O)N1CCC(Oc2ccc(C#N)cc2)CC1` the INHIBITION was 25.8%.
With `CCOCc1ccccc1NC(=O)NC1CCN(c2ccccc2)C1` (stereo unspecified) the INHIBITION was 36.2%.
With `CC(=O)N1CCCC(c2nnc3n2CCN(C(=O)C2CCCCC2)C3)C1` (stereo unspecified) the INHIBITION was 33.39%.
`O=C(c1cnc(C2CC2)nc1O)N1CCN(Cc2ccccc2F)CC1` gave an INHIBITION of -0.554%.
Compound `COC(=O)CNC(=O)c1cc(-c2ccccc2)nc2ncnn12` has an INHIBITION of 28.2%.
`Cn1cnc2c1CCN(CCS(=O)(=O)c1ccccc1)C2` gave an INHIBITION of 24.4%.
In the case of `CN(Cc1cn2c(n1)CN(Cc1ccc(F)cc1)CC2)Cc1ccco1`, the INHIBITION is reported as 59%.
Work on `CC(C)(NS(C)(=O)=O)c1nc(-c2ccncc2)no1` yielded an INHIBITION of 22%.
`O=C(NCCCN1CCc2ccccc2C1)c1ccccc1Br` showed an INHIBITION of 5.03%.
`O=C(NC1CCCCC1)N1CCCC1c1nnc2n1CCNC2` (stereo unspecified) was tested, and the INHIBITION was 32.5%.
`CC(=O)Nc1cccc(OCCNC(=O)N(C)Cc2ccccc2)c1` was tested, and the INHIBITION was 80.8%.
Work on `O=C(C1=COCCO1)N1CC(Oc2nc3c(Cl)cccc3s2)C1` yielded an INHIBITION of 74.6%.
For `Cc1ccc(CN2CCC(O)(Cn3nc(-c4cccs4)oc3=O)CC2)o1`, the INHIBITION was 14.6%.
With `O=C(N[C@@H]1CN(c2ncccn2)C[C@@H]2CCCO[C@@H]21)c1ccncc1` the INHIBITION was 35.8%.
For `CC1c2ncc(CNC(=O)C3CC3)n2CCN1Cc1ccncc1` (stereo unspecified), the INHIBITION was 6.55%.
For `Cn1cc(CN2CCOCC3(C2)CN(c2ccccc2)C(=O)CO3)cn1` (stereo unspecified), the INHIBITION was 17.1%.
With `CCn1nnc2c1C(COCCN(C)C)CN(S(=O)(=O)CC)C2` (stereo unspecified) the INHIBITION was 52.6%.
In the case of `Cn1cc(CC2CC(=O)N(Cc3ccccc3OC(F)F)C2=O)cn1` (stereo unspecified), the INHIBITION is reported as 33.1%.
Work on `Cn1c(CN2CCOC(CNc3cccnn3)C2)nnc1C1CC1` (stereo unspecified) yielded an INHIBITION of -16%.
`COC(C)Cc1nc(-c2cnn3c(C)cc(C)nc23)no1` (stereo unspecified) gave an INHIBITION of 31.2%.
